This is part of a sample that, as a whole, favours compounds with a hit. Of some 83,000 tested, about 20% had one in any assay.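 Growth was measured after 48 h exposure to one concentration of compound in 96-well plates. Values under 10 count as active.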 The source made the active and inactive calls.
Key:
Assay in all cases: NCI-60 one-dose screen, 48 h (100 = growth as untreated, 0 = no growth, -100 = all killed)
Details in all cases: 10 µM unless noted
[1] = tested on: HCT-15 colon
[2] = tested on: HT29 colon
[3] = tested on: SNB-75 CNS
[4] = tested on: SNB-19 CNS
[5] = tested on: U251 CNS
[6] = tested on: SK-MEL-5 melanoma
[7] = tested on: UACC-62 melanoma
[8] = tested on: LOX IMVI melanoma
[9] = tested on: SK-MEL-28 melanoma
[10] = tested on: PC-3 prostate

Measured: growth

C[C@H]1[C@H]2[C@H]3CC[C@@H]4[C@@]5(C)CC[C@H](O)C(C)(C)[C@@H]5CC[C@@]4(C)[C@]3(C)CC[C@]23CO[C@]1(C)[C@@H](C(=O)/C=C\c1cccnc1)C3
inactive: [1] 38.5% | [2] 99.5% | [3] 72.8% | [4] 71.6% | [5] 58.6% | [6] 37% | [7] 41.5% | [8] 51.5% | [9] 66.2%

NCCCNc1nc2ccccc2c2c(=O)c3cc(F)cc(Cl)c3sc12
inactive: [1] 64.1% | [3] 69.7% | [4] 89.4% | [10] 59.4% | [8] 79.4% | [9] 107%
active: [2] 4.38% | [5] -63.9%

COc1ccn2c(C(C)=O)cc(C(=O)c3ccc4c(c3)Sc3ccccc3N4)c2c1
inactive: [1] 15% | [3] 21.1% | [4] 40.3% | [5] 17.9% | [7] 35.9% | [8] 19.7% | [9] 46.7%
active: [2] -0.653% | [6] -39.7%

CC(C)n1cnc2c(Nc3cccc(Cl)c3)nc(N[C@H]3CCCC[C@@H]3N)nc21
inactive: [1] 58.1% | [2] 11.3% | [3] 32.8% | [4] 59.7% | [5] 57.3% | [6] 53.3% | [7] 68.3% | [8] 45.2% | [9] 61.7%

C=C1CC[C@@]2(C#N)[C@H]3[C@H](CC[C@@H]2C)[C@@H](C)C[C@@H](CC(C)(C)C#N)[C@H]13
inactive: [1] 43.6% | [2] 46.8% | [3] 44.6% | [4] 56.4% | [5] 46.4% | [6] 37.5% | [7] 43.5% | [8] 26.6% | [9] 60.3%

COc1ccc(-c2cc(-c3ccc(Cl)cc3)c(C#N)c(=O)n2CCCCCC(=O)Nc2ccccc2N)cc1
inactive: [1] 23.1% | [2] 14.8% | [4] 70.7% | [5] 48.8% | [9] 60.5%
active: [3] -6.08% | [6] -79.7% | [8] -54.2%

Cc1cc(=O)[nH]c(=O)n1Cc1cn(-c2c3ccccc3nc3ccccc23)nn1
inactive: [1] 79.2% | [2] 113% | [3] 103% | [4] 87.3% | [5] 88.3% | [6] 78.9% | [7] 85.2% | [8] 15.2% | [9] 75.6%

O=C(Nc1ccc(-c2nc(-c3cccc(OCCN4CCOCC4)c3)c(-c3ccnc(Br)c3)[nH]2)cc1)c1ccccc1
active: [1] -7.78% | [2] 1.79% | [3] -37.3% | [4] -0.968% | [5] 8.84% | [6] -92.7% | [7] -15.9% | [8] -58.8% | [9] -29.5%

COC(=O)/C=C1\S/C(=N\Nc2ccc([N+](=O)[O-])cc2[N+](=O)[O-])N(C2CCCCC2)C1=O
inactive: [1] 11% | [2] 26.7% | [3] 51.4% | [4] 51.3% | [5] 25.8% | [6] 82.4% | [8] 72.4% | [9] 86.5%

O=C(Nc1ccc(Cl)cc1F)c1cc(Cl)ccc1O
inactive: [2] 19.5% | [4] 13.6%
active: [1] -4.97% | [3] -6.93% | [5] 9.73% | [6] -90.5% | [7] -41.2% | [8] -18.9% | [9] -3.71%

O=[N+]([O-])c1ccc(Cl)c(-c2cc(CCCCO)on2)c1
inactive: [1] 110% | [2] 103% | [3] 81.7% | [4] 95.4% | [5] 101% | [6] 104% | [7] 93.8% | [8] 97.6% | [9] 107%

COc1cc(C(=O)/C=C/c2c(Cl)nc3sccn23)cc(OC)c1OC
inactive: [1] 59.4% | [2] 67.5% | [3] 70.9% | [4] 83% | [5] 77.4% | [6] 86.4% | [7] 78.7% | [8] 63.8% | [9] 93.6%

CCOC(=O)c1cn2ncnc(Oc3ccc(NC(=O)NCCN(CC)CC)c(Cl)c3)c2c1C
inactive: [3] 89.1% | [4] 83.2% | [5] 65.2% | [6] 46.6%
active: [1] 3.71% | [2] 5.37% | [7] -8.89% | [8] -32.7% | [9] -77.4%

O=C(O)c1cn(C2CC2)c2cc(N3CCN(C(=O)Nc4nc(-c5ccccc5)cs4)CC3)c(F)cc2c1=O
active: [2] 4.04% | [3] 9.5% | [5] 9.17% | [6] 3.08% | [8] -81.8%
inactive: [1] 29.9% | [4] 21.6% | [7] 15.2% | [9] 52.9%

N#CC1=C(N)Oc2c(sc3c(Br)cccc23)C1c1ccc(Br)cc1 (stereo not given)
active: [2] 1.76%
inactive: [1] 22.4% | [3] 15% | [4] 52.6% | [5] 14% | [6] 15.6% | [7] 21.2% | [8] 21.6% | [9] 50.6%

Cc1ccc(-c2nc(N3CCN(C(=O)c4ccc(OC(F)(F)F)cc4)CC3)c3ccccc3n2)cc1
inactive: [1] 72.8% | [2] 88.9% | [3] 76.2% | [4] 88.4% | [5] 86.1% | [10] 63.9% | [8] 89.4% | [9] 101%

COC1=C(C)C(=O)c2c(c(CCCl)c3n2CCC3OC(C)=O)C1=O (stereo not given)
active: [1] 1.95% | [2] -15.6% | [3] -44.6% | [4] 1.56% | [5] -9.94% | [6] -66.7% | [7] -71% | [8] -34.8% | [9] -32%

COc1cccc(Oc2ccccc2NC(=O)CNC(=O)c2cccc3ccccc23)c1
active: [2] 6.01% [5 µM]
inactive: [1] 17.8% [5 µM] | [3] 28% [5 µM] | [4] 41.7% [5 µM] | [5] 23.2% [5 µM] | [6] 11.7% [5 µM] | [7] 16.1% [5 µM] | [8] 26.1% [5 µM] | [9] 57.5% [5 µM]

Cn1cc(-c2ccc3cc(-c4ccc(CC(=O)Nc5cc(C(C)(C)C)nn5C)cc4)cnc3c2)cn1
active: [1] 5.84% | [3] 3.79% | [6] -35.4% | [7] -16.6%
inactive: [2] 22.6% | [4] 29.2% | [5] 20.1% | [8] 14.1% | [9] 16.7%

Cc1nn(-c2ccccc2)c(-n2ccnc2)c1/C=N/Nc1nc(-c2ccc(F)cc2)cs1
inactive: [1] 76.8% | [2] 81.2% | [3] 73.7% | [4] 87.1% | [5] 74.4% | [6] 31.4% | [7] 74.9% | [8] 83.7% | [9] 97.6%

NCCNc1nc2ccccc2c2c(=O)c3cc(F)ccc3sc12
inactive: [1] 51.2% | [2] 14.4% | [3] 71.2% | [4] 78.1% | [5] 64.7% | [6] 93.9% | [7] 102% | [8] 24.2% | [9] 107%

COc1c(B(O)O)cc(F)cc1-c1nc2ccc3[nH]ncc3c2c2c1CCCC2
active: [1] 3.63% | [3] -94.5% | [8] 2.28%
inactive: [2] 13% | [4] 11.3% | [5] 11.8% | [7] 20.6% | [9] 21.3%

COc1cc(C2CC(c3ccc(SC)cc3)=NN2C(C)=O)cc(OC)c1OC (stereo not given)
inactive: [1] 47.5% | [2] 21.9% | [3] 11.9% | [4] 74.3% | [5] 62.7% | [6] 70.2% | [7] 57.9% | [8] 62.3% | [9] 75.3%

O=C(/C=C/c1sc(Cl)nc1Cl)c1ccc(F)cc1
inactive: [1] 31.2% | [2] 84.5% | [3] 92.5% | [4] 90.8% | [5] 40.4% | [10] 88.5% | [9] 97.2%
active: [8] 0.0946%

c1cc(-c2nnc(SSc3ncnc4nc[nH]c34)o2)ccn1
active: [8] 9.77%
inactive: [1] 37.3% | [2] 18.9% | [3] 56.8% | [4] 93.1% | [5] 72.4% | [6] 72.1% | [7] 11.8% | [9] 76.2%

Clc1ccc(C(/C=C/c2sc(Cl)nc2Cl)=N/Nc2cc(Cl)cc(Cl)c2)cc1
inactive: [1] 105% | [3] 101% | [4] 96.4% | [5] 101% | [10] 96.7% | [6] 103% | [7] 88.6% | [8] 98.4% | [9] 105%

CCCCCCn1c(-c2ccc(C(=O)O/N=C(\N)c3ccc(OC)cc3)cc2)nc(-c2ccccc2)c1-c1ccccc1
active: [1] -41.1% | [3] -20.3% | [5] -42.9% | [10] 3.94% | [8] -91.6%
inactive: [4] 32.5% | [6] 49.9% | [7] 18.1% | [9] 42.1%

O=c1ccn(Cc2cn(-c3c4ccccc4nc4ccccc34)nn2)c(=O)[nH]1
inactive: [1] 91.6% | [3] 102% | [4] 94.1% | [5] 89.5% | [10] 97.5% | [6] 91.3% | [7] 91.4% | [8] 74.2% | [9] 102%

Cc1ccc(C(=O)NCCNc2nccc(-c3c(-c4cccc(F)c4)nc4sccn34)n2)cc1
inactive: [1] 38.9% | [4] 69.5% | [5] 62% | [10] 56.2% | [6] 37.6% | [7] 23.7% | [8] 39.4% | [9] 65%
active: [3] -1.5%
